Consider eleven compounds from PubChem BioAssay (NCATS).

Inconclusive results are not listed. A number with no mark means an inactive call. The call rests on the fitted dose curve; in most records, active means well fitted inhibition curve with a large enough effect; inconclusive means small, poorly fitted or top-dose-only effect; inactive means flat fitted curve, though single readings scatter.
On the % scale 0 is the no-effect control and ±100 the full control effect.

The target of this assay is Calcium and integrin-binding protein 1 (Homo sapiens) (UniProt Q99828). In words: Primary qHTS for Identification of Calcium Integrin Binding Protein 1 (CIB1) Competitor (AID 1508620).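 Further: GST tagged CIB1 binding a fluorescein labelled alphaIIb integrin peptide tracer; top concentration of the series differs between compounds.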 The following applies: CIB1-GST / FITC-alphaIIb peptide fluorescence polarization; series mostly up to 57.7 µM; activity change, negative = inhibition: at the top concentration. In short, it runs like this: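 CIB1-GST (1 uM final) and compound incubated 15 min at room temperature before adding FITC-alphaIIb peptide tracer (100 nM final). Competition for binding read by fluorescence polarization (ex 480, em 540) after another 15 min at room temperature.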
Sequence of Calcium and integrin-binding protein 1 (Homo sapiens) (Q99828 whole entry, looked up): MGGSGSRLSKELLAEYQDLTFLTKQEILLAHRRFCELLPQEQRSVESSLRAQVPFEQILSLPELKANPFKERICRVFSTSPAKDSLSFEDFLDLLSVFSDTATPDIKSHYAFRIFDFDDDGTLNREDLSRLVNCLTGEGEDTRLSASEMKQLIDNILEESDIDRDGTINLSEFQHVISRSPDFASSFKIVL
(Quantitative high-throughput screening tests each substance at several concentrations.)
Turning to `CCOC(=O)c1cncn1[C@H](C)c1ccccc1`, the “activity change, negative = inhibition” value is -0.103%.
The result for `C[C@@H]1[C@H](O)[C@@H](C)C=CC=CCCC=CC=CC=CC=C[C@H](O[C@H]2O[C@@H](C)[C@H](O)[C@@H](N)[C@@H]2O)CC2O[C@](O)(C[C@@H](O)[C@H](O)CC[C@@H](O)C[C@@H](O)C[C@@H](O)CC(=O)O[C@H]1C)C[C@H](O)[C@H]2C(=O)O` reads 3.67%; that for `C[C@H]1CCCC=CC2C[C@H](O)C[C@@H]2[C@H](O)C=CC(=O)O1` (stereo partly specified), -7.28%; that for `O=S(=O)(CC1CS1)c1ccc(Oc2ccccc2)cc1` (stereo unspecified), -6.2%.
The result for `COc1cc2cc(c1Cl)N(C)C(=O)C[C@H](OC(=O)C(C)C)[C@]1(C)O[C@H]1[C@H](C)[C@@H]1C[C@@](O)(NC(=O)O1)[C@H](OC)C=CC=C(C)C2` reads 5.5%; that for `COCC1(CO)C(=O)C2CCN1CC2` (stereo unspecified), 0.394%.
With `CC(=O)OCC1=C(C(=O)O)N2C(=O)[C@@H](N)[C@@H]2SC1`, the “activity change, negative = inhibition” value is -2.32%.
The result for `CC(=Cc1csc(C)n1)[C@@H]1C[C@H]2O[C@]2(C)CCC[C@H](C)[C@@H](O)[C@@H](C)C(=O)C(C)(C)[C@@H](O)CC(=O)O1` reads 0.398%.
In the case of `C[C@@]12OC(=O)[C@]1([C@@H](O)[C@@H]1C=CCCC1)NC(=O)[C@H]2CCCl`, the “activity change, negative = inhibition” value is -0.319%.
Next, `COc1cc([C@@H]2c3cc4c(cc3[C@@H](O)C3COC(=O)C32)OCO4)cc(OC)c1O` (stereo partly specified): -4.83%; `CC=C(C)C(=O)O[C@H]1C(C)=C2[C@@H]3OC(=O)[C@@](C)(O)[C@@]3(O)[C@@H](OC(=O)CCC)C[C@](C)(OC(C)=O)[C@@H]2[C@@H]1OC(=O)CCCCCCC`: 0.626%.
